Measurements as given in PubChem BioAssay (NCI).
The panel holds about 83,000 compounds, 20% with a hit somewhere; the sample as a whole holds those more often.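 96-well plates, one dose, 48 hours. Percent growth reported; active if below 10.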 A number with no mark means an inactive call. Calls of active or inactive are those of the source.

The compounds below were run on SK-MEL-5 melanoma (assay: NCI-60 one-dose screen, 48 h (100 = growth as untreated, 0 = no growth, -100 = all killed)). Details: 10 µM unless noted.

Compound | growth
O=C(COc1cccc(/C=C2\Oc3ccccc3C2=O)c1)c1ccc([N+](=O)[O-])cc1 | 99%
CC[C@]12C=CCN3CC[C@@]4(c5ccc(OC)cc5N(C)[C@H]4[C@@](O)(C(=O)OC)[C@@H]1OC(=O)CCC(=O)N[C@H](Cc1c[nH]c4ccccc14)C(=O)OC)[C@@H]32 | -53% [100 µM] (active)
C=C(C)[C@@H]1CC[C@]2(C(N)=O)CC[C@]3(C)[C@H](CC[C@@H]4[C@@]5(C)C/C(=C/c6cccnc6)[C@H](O)C(C)(C)[C@@H]5CC[C@]43C)[C@@H]12 | -78.1% [100 µM] (active)
CSc1nc2sc3cc(Cl)c(Cl)cc3n2c(=N)c1C#N | 86.4%
COc1ccc(/C=C2\N=C(Nc3ccccc3)N(NC(=O)c3ccccn3)C2=O)cc1 | 93.4%
O=C(NCCCNC(=O)OCc1ccc2cccc(O)c2n1)OCc1ccc2cccc(O)c2n1 | 61.5%
COc1cc(C(=O)/C=C/c2c(-c3ccc(F)cc3)nc3sccn23)cc(OC)c1OC | -50.5% (active)
CCCCCCCCCCCCNC(=S)N/N=C/c1ccccc1O | 88.8%
CCCc1cc2cc(-n3nc(C)c4c3CC(C)(C)CC4=O)cc(NC3CCSCC3)c2c(=O)[nH]1 | 70.4%
COc1ccc(-c2cc(-c3ccc(OC)c(OC)c3)nc(SCCCCCC(=O)NO)n2)cc1 | 31.9%
CCC(C)[C@H](NC(=O)NC(=O)NC(=O)CI)C(=O)OC (some centres not stated) | 91.5%
CCN(CC)c1ccc(/C=C/c2ccc3cc(C)ccc3[n+]2CC)cc1 | -97.5% (active)
